Test [1] can be described thus: qHTS assay for identifying genotoxic compounds that show differential cytotoxicity against isogenic chicken DT40 cell lines with known DNA damage response pathways - wild type cell line (AID 743012). Further: nearly all actives have a fitted effect of over 60% in size. Further: potency means the concentration at half of the fitted maximal effect. The essentials:
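First, wild type DT40 cells were plated at 300 per well and equilibrated about 0.5 h at 37 C/5% CO2. Next, compounds in DMSO were added and exposure lasted 40 h. Finally, CellTiter-Glo was added for 30 min at room temperature and luminescence recorded.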
Background: qHTS replaces the single test concentration by a dilution series.

Test [2] in a line: qHTS assay to identify small molecule antagonists of the androgen receptor (AR) signaling pathway - cell viability counter screen (AID 743033; further: nearly all actives have a fitted effect of over 45% in size).
Test [3] addresses Androgen receptor (Homo sapiens) (UniProt P10275). Briefly: qHTS assay to identify small molecule antagonists of the androgen receptor (AR) signaling pathway (AID 743035; active means well fitted inhibition curve with a large enough effect in the signal ratio in the repeat runs, not every such curve was filed as active; the % refers to the signal ratio; further: potency means the concentration at half of the fitted maximal effect). The essentials: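 Beta-lactamase FRET read (2 h RT incubation with LiveBLAzer B/G) following 16 h of compound plus R1881 treatment of AR-UAS-bla HEK293 cells, which had been pre-incubated 4 h at 37C.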
For test [4] the target is unchanged. Briefly: qHTS assay to identify small molecule agonists of the androgen receptor (AR) signaling pathway (AID 743036; active means well fitted activation curve with a large enough effect in the signal ratio in the repeat runs, with a control signal flat, not every such curve was filed as active; the % refers to the signal ratio). The essentials:
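Fluorescence from a beta-lactamase FRET substrate served as read-out in AR-UAS-bla GripTite HEK293 cells. Cells were treated with DMSO-dissolved compounds for 16 h at 37C, then with LiveBLAzer B/G substrate for 2 h at room temperature.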

For test [5] the target is unchanged. The experiment in a line: qHTS assay to identify small molecule agonists of the androgen receptor (AR) signaling pathway using the MDA cell line (AID 743040; further: nearly all actives have a fitted effect of over 20% in size). The essentials:
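After a 5 h incubation at 37C and 0% CO2, MDA-kb2 reporter cells were dosed with compounds in DMSO and kept 16 h under the same conditions. Luciferase activity was then read as luminescence with ONE-Glo.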

Test [6] is described as follows: qHTS assay to identify small molecule antagonists of the androgen receptor (AR) signaling pathway using the MDA cell line - cell viability counter screen (AID 743041; further: nearly all actives have a fitted effect of over 45% in size). The essentials:
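R1881-driven MDA-kb2 AR-luc cells, 3,000/well, were dosed with library compounds for 16 h; cell health came from CellTiter-Fluor fluorescence in the reporter wells.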

Test [7] has as its target Androgen receptor (Homo sapiens) (UniProt P10275). Briefly: qHTS assay to identify small molecule antagonists of the androgen receptor (AR) signaling pathway using the MDA cell line (AID 743042; further: nearly all actives have a fitted effect of over 55% in size). The essentials: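 Antagonist mode: compounds plus R1881 agonist added to MDA-kb2 AR-luc cells, incubated 16 h at 37C. Luciferase reporter luminescence quantified, with multiplexed CellTiter-Fluor readout for cell viability.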

Test [8] is described as follows: qHTS assay to identify small molecule antagonists of the thyroid receptor (TR) signaling pathway (AID 743065). Further: nearly all actives have a fitted effect of over 55% in size. Further: potency means the concentration at half of the fitted maximal effect. The essentials:
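Antagonism measured as loss of luciferase signal in GH3 cells stably carrying a TRE-luciferase reporter, co-treated with compound and T3 (1 nM final) for 23.5 h at 37 C. Viability was read in the same well by CellTiter-Fluor.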

The subject of test [9] is thyroid hormone receptor (rat, GH3 cells). The experiment in a line: qHTS assay to identify small molecule agonists of the thyroid receptor (TR) signaling pathway (AID 743066; calls by dose curve).
Test [10] deals with Estrogen receptor (Homo sapiens) (UniProt P03372). The experiment in a line: qHTS assay to identify small molecule antagonists of the estrogen receptor alpha (ER-alpha) signaling pathway (AID 743069; active means well fitted curve in the direction sought with a large enough effect in the signal ratio in the repeat runs, not every such curve was filed as active; the % refers to the signal ratio). The essentials:
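Compound effects are measured against 17beta-estradiol stimulation in HEK293 cells with a UAS-controlled beta-lactamase reporter for ER-alpha. Exposure lasts 18 hr at 37C; LiveBLAzer B/G FRET substrate follows for 2 hr at room temperature.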

Test [11] in a line: qHTS assay to identify small molecule antagonists of the estrogen receptor alpha (ER-alpha) signaling pathway - cell viability counter screen (AID 743074; calls by dose curve;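 further: HEK293 cells carrying ER-alpha-UAS-bla reporter stimulated with 17beta-estradiol; nearly all actives have a fitted effect of over 45% in size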).
The target in test [12] is Estrogen receptor (Homo sapiens) (UniProt P03372). Briefly: qHTS assay to identify small molecule agonists of the estrogen receptor alpha (ER-alpha) signaling pathway (AID 743075; calls by dose curve).
For test [13] the target is unchanged. The experiment in a line: qHTS assay to identify small molecule agonists of the estrogen receptor alpha (ER-alpha) signaling pathway using the BG1 cell line (AID 743079). Further: nearly all actives have a fitted effect of over 20% in size. Further: potency means the concentration at half of the fitted maximal effect.
Test [14] is described as follows: qHTS assay to identify small molecule antagonists of the estrogen receptor alpha (ER-alpha) signaling pathway using the BG1 cell line (AID 743080; calls by dose curve;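 further: BG1 cells stimulated with 17beta-estradiol alongside compound; series mostly up to about 70 µM; nearly all actives have a fitted effect of over 25% in size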). The essentials: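 Readout is ONE-Glo luminescence, taken 30 min at room temperature after reagent addition, preceded by a CellTiter-Fluor viability read; BG1-Luc-4E2 cells had received compound and 17beta-estradiol for 21.5 h at 37 C.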

A short description of test [15]: qHTS assay to identify small molecule antagonists of the estrogen receptor alpha (ER-alpha) signaling pathway using the BG1 cell line - cell viability counter screen (AID 743081).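 Further: compound given together with 17beta-estradiol as the ER stimulus; series mostly up to about 70 µM; nearly all actives have a fitted effect of over 45% in size.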
Test [16] concerns the target Aromatase (Homo sapiens) (UniProt P11511). Briefly: qHTS assay to identify aromatase inhibitors (AID 743083). Further: series mostly up to about 70 µM; nearly all actives have a fitted effect of over 55% in size.
The nature of test [17]: qHTS assay for identifying genotoxic compounds that show differential cytotoxicity against isogenic chicken DT40 cell lines with known DNA damage response pathways - Rev3 mutant cell line (AID 743014). Further: nearly all actives have a fitted effect of over 55% in size. Further: potency means the concentration at half of the fitted maximal effect.
Test [18] in a line: qHTS assay for identifying genotoxic compounds that show differential cytotoxicity against isogenic chicken DT40 cell lines with known DNA damage response pathways - Rad54/Ku70 mutant cell line (AID 743015). Further: nearly all actives have a fitted effect of over 60% in size.
Test [19] in a line: qHTS assay to identify small molecule antagonists of the thyroid receptor (TR) signaling pathway - cell viability counter screen (AID 743064). Further: nearly all actives have a fitted effect of over 50% in size. Further: potency means the concentration at half of the fitted maximal effect. The essentials:
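Fluorescence from CellTiter-Fluor, added after 23.5 h exposure at 37 °C, reported viability of GH3.TRE-Luc cells co-treated with compound and 1 nM T3. Measured in the same wells as the luciferase TR readout.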

Results filed as inconclusive are left out. Active and inactive are the calls of the source. Unless noted, the call rests on the fitted dose curve; in most records, active means well fitted curve in the direction sought with a large enough effect in the repeat runs; inconclusive means weak or mixed curves; inactive means no such curve, though single readings can be large; an effect the other way counts as inactive or inconclusive.

Chain of Aromatase (Homo sapiens) (P11511 whole entry, looked up): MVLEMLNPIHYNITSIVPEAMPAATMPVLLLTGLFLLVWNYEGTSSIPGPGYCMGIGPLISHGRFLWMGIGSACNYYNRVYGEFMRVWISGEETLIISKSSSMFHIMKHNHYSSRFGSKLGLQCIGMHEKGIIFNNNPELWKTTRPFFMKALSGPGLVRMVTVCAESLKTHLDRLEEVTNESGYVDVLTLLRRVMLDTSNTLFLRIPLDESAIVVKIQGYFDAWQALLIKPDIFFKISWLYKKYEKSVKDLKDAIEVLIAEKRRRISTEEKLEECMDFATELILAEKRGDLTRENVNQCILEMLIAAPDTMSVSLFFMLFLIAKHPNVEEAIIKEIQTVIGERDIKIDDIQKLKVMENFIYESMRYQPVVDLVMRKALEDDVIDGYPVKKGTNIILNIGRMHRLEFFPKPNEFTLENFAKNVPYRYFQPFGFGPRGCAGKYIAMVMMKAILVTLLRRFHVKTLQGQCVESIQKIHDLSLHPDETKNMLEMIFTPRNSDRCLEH
Chain of Estrogen receptor (Homo sapiens) (P03372 whole entry, looked up): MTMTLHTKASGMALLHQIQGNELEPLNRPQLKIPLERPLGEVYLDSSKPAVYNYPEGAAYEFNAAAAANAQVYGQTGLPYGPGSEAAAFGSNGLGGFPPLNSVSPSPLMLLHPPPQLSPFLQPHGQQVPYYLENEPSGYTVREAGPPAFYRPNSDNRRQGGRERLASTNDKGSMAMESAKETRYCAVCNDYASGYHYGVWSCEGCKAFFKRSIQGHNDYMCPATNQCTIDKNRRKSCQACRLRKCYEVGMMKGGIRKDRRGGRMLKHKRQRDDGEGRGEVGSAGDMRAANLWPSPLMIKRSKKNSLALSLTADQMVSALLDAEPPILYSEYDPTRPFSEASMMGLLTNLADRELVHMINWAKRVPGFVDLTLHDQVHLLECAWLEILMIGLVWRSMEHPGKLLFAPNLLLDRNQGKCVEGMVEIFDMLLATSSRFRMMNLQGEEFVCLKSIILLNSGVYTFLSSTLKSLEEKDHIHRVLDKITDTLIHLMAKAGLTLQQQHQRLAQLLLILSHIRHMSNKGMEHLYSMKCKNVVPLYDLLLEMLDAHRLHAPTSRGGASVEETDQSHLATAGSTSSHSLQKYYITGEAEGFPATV
Chain of Androgen receptor (Homo sapiens) (P10275 whole entry, looked up): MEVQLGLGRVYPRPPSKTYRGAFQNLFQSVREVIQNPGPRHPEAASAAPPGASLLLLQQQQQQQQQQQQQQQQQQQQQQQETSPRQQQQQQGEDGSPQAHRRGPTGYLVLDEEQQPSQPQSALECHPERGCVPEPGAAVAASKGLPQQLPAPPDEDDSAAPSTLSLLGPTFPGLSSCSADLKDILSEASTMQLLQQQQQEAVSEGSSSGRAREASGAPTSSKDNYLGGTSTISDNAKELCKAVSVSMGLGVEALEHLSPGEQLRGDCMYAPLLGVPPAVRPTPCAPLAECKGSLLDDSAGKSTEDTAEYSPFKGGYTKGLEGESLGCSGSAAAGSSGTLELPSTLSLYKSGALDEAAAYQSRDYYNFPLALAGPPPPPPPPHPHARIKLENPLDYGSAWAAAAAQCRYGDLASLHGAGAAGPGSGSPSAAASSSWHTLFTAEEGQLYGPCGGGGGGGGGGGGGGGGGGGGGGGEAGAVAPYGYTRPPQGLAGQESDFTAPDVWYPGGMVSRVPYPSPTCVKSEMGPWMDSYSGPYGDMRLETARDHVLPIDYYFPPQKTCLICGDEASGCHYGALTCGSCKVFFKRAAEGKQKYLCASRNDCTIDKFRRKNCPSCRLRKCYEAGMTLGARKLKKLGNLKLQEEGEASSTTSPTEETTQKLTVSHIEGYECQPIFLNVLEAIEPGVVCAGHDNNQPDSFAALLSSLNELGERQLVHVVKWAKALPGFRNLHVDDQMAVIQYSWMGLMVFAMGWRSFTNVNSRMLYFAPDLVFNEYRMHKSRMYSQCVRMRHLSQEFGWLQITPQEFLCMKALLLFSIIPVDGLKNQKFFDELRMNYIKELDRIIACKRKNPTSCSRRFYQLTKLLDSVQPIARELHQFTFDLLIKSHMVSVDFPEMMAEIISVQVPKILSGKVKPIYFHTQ

Take `COC(=O)C(C)O` (stereo not drawn): the Potency entry in test [1], in test [3], in test [5], in test [6], in test [8] and in test [10] was “inactive” each time. The Potency entry in [11], in test [13], in test [15] and in test [16] was “inactive” throughout. For the same molecule, the call in test [2], in [4], in test [7], in test [9], in test [12] and in test [14] was inactive.
With `CCOc1ccccc1N`, the Potency result in [17], in test [18], in [6], in test [19], in test [8] and in test [10] was “inactive” in each case. In addition, the Potency entry in test [11], in test [13], in test [15] and in test [16] was “inactive” in each case. Further, the outcome in test [2], in test [9], in [12] and in [14] was inactive.
`c1ccc(CN(CC2=NCCN2)c2ccccc2)cc1`: the Potency is 29.8 µM (active) in [1], 26.6 µM (active) in test [19] and 23.7 µM (active) in [8]. For the same molecule, the outcome in [2], in test [9], in [12] and in [14] was inactive. The Potency entry in [6], in [11], in [13], in test [15] and in [16] was “inactive” each time.
On to `Cc1nc(-c2ccccn2)ncc1C(=O)Nn1cc(C)c2cc(F)ccc21`, for which the results for the Potency in [17] and in test [3] were 61.1 µM (active) and 49 µM (active), respectively. Besides, the molecule was classed as inactive in [4], in [9] and in [12]. Further, the Potency entry in test [5], in test [6], in test [19], in test [8], in test [10] and in test [11] was “inactive” throughout. The Potency result in [15] and in [16] was “inactive” each time.
As for `CC(C)CCCCCCc1ccc(OCCOCCO)cc1`, the Potency entry in [1], in test [3], in test [5], in test [8], in test [10] and in [11] was “inactive” throughout. The Potency entry in [13] and in test [15] was “inactive” in each case. Further, the molecule was classed as inactive in test [2], in [4], in test [7], in [9], in test [12] and in test [14].
`CCOc1ccc2nc(N)sc2c1`: the Potency result in test [1], in test [6], in [8], in [10], in test [11] and in test [15] was “inactive” in each case. Moreover, the Potency entry in test [16] was “inactive”. In addition, the molecule was called inactive in [2], in test [9] and in test [12]. Moreover, in test [13], the Potency is 4.29 µM (active).
As to `CCOc1ccc(NS(=O)(=O)c2ccc(N)cc2)nn1`, the Potency entry in test [1], in test [18], in test [6], in test [19] and in test [8] was “inactive” in each case. The molecule was classed as inactive in test [2] and in test [9].
Regarding `Cc1cc2c(s1)Nc1ccccc1N=C2N1CCN(C)CC1`, the molecule was called inactive in test [2], in test [9], in [12] and in [14]. For the same molecule, the Potency entry in [6], in [10], in test [11], in [13], in test [15] and in test [16] was “inactive” throughout. For the same molecule, the Potency in test [19] was 13.3 µM (active).

For the origin of these results see PubChem BioAssay (Tox21).
